# Results from PubChem BioAssay (NCI).
# Compounds without any hit were thinned out: in the full panel of roughly 83,000, 20% have a hit.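 How to read the values: 0–100, growth inhibition (40 = 60% inhibited); 0, no net growth; -100 to 0, cell death (-40 = 40% of starting cells died; -100 = all dead).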 Values without a mark were called inactive. Calls of active or inactive are those of the source. The calls were made as follows: active = growth percent below 10; inactive = the rest.
# Columns and labels:
# Assay in all cases: NCI-60 one-dose screen, 48 h (100 = growth as untreated, 0 = no growth, -100 = all killed)
# Conditions in all cases: 10 µM unless noted
# DU-145 prostate = system: DU-145 prostate
# K-562 leukemia = system: K-562 leukemia
# MALME-3M melanoma = system: MALME-3M melanoma
# MDA-MB-231 breast = system: MDA-MB-231 breast
# RXF 393 renal = system: RXF 393 renal
# SF-268 CNS = system: SF-268 CNS
# SF-295 CNS = system: SF-295 CNS
# SF-539 CNS = system: SF-539 CNS
# M14 melanoma = system: M14 melanoma
# HCT-15 colon = system: HCT-15 colon
# HT29 colon = system: HT29 colon
# SNB-75 CNS = system: SNB-75 CNS
# SNB-19 CNS = system: SNB-19 CNS
# PC-3 prostate = system: PC-3 prostate
# SK-MEL-5 melanoma = system: SK-MEL-5 melanoma
# UACC-62 melanoma = system: UACC-62 melanoma
# LOX IMVI melanoma = system: LOX IMVI melanoma
# SK-MEL-28 melanoma = system: SK-MEL-28 melanoma
# U251 CNS = system: U251 CNS
# UACC-257 melanoma = system: UACC-257 melanoma
Structure (SMILES),growth (DU-145 prostate),growth (K-562 leukemia),growth (MALME-3M melanoma),growth (MDA-MB-231 breast) [%],growth (RXF 393 renal),growth (SF-268 CNS),growth (SF-295 CNS),growth (SF-539 CNS),growth (M14 melanoma) [%],growth (HCT-15 colon),growth (HT29 colon),growth (SNB-75 CNS),growth (SNB-19 CNS),growth (PC-3 prostate),growth (SK-MEL-5 melanoma),growth (UACC-62 melanoma),growth (LOX IMVI melanoma),growth (SK-MEL-28 melanoma),growth (U251 CNS),growth (UACC-257 melanoma)
CCOC(=O)Nc1cc(-c2ccc(C)c(NS(C)(=O)=O)c2)nn2c(C)nnc12,43.9%,16.7%,-25% (active),26.5,-8% (active),41.6%,-21.2% (active),17.2%,19,9.95% (active),9.76% (active),1.74% (active),39.1%,23.8%,-57.2% (active),12.9%,-22.7% (active),14.3%,–,–
O=Cc1ccccc1C(=O)O,103%,90.5%,103%,109,125%,96.3%,96.9%,94.8%,101,103%,100%,99.4%,107%,96.1%,101%,100%,101%,106%,96.9%,–
CCOc1cc(/C=C/C(=O)CC(=O)/C=C/c2ccc(OC(=O)CNc3nc4ccc(OC)cc4s3)c(OCC)c2)ccc1OC(=O)CNc1nc2ccc(OC)cc2s1,15.5%,2.04% (active),94.4%,64.5,-29.9% (active),26%,63.5%,3.65% (active),–,43.4%,-50.8% (active),34.1%,49%,35.3%,30.1%,55.8%,6.98% (active),39.5%,15.7%,67.6%
CC(NC(N)=S)c1ccccc1 (stereo unspecified),115%,94.6%,105%,91.9,98%,106%,101%,96.1%,104,104%,110%,95.1%,102%,108%,99.6%,101%,85%,110%,105%,–
COCCOCCOCCOCCOc1ccc2c(c1)C(=O)c1nc3ncccc3c(=O)n1-2,-95.1% (active),-92% (active),-96.2% (active),23.8,-72% (active),-19.2% (active),-97% (active),-89.6% (active),–,-95.6% (active),-39.3% (active),-61.1% (active),-87% (active),-8.58% (active),-100% (active),-97.2% (active),-87.7% (active),-75.3% (active),-63.6% (active),-83.9% (active)
COC(=O)N/N=C/c1coc2ccc(Cl)cc2c1=O,106%,86.9%,75.7%,71.3,66.6%,85.5%,93.6%,99.8%,–,97%,95.4%,80.5%,98.4%,74%,106%,93.9%,86.7%,100%,96.7%,111%
O=C1C=CC(=O)N1c1ccccn1,111%,94.5%,124%,102,126%,99.1%,105%,99.8%,–,97.7%,115%,89.3%,96.6%,99.4%,111%,95%,93.6%,115%,110%,105%
Nc1ccccc1C#Cc1ccccc1C#Cc1ccc(OCCCCCCOc2ccc(C#Cc3ccccc3C#Cc3ccccc3N)cc2)cc1,121%,121%,97.2%,86,75.3%,121%,106%,97.8%,–,106%,108%,105%,112%,97%,82.4%,96.6%,103%,109%,100%,101%
